Reference: ChEMBL document CHEMBL3988442, “University of Dundee, Small-Polar-MMV Screening Library” (2021)
The whole screen tested about 85,000 compounds, of which about 440 (0.52%) showed an effect of 50% or more. This is one part of a sample in which strong results are shown more often than they occur.

Experiment: In vitro enzyme assay to detect hydrolysis of chlorophenol red-beta-D-[…] directly proportional to the number of Toxoplasma stably expressing beta-galactosidase
Assay type: functional, organism-based, Toxoplasma gondii
Design: scale not given: in the data most compounds retested in dose-response had high values

## Cc1nnsc1CN(C)C(=O)c1ccccc1
50 µM
  Percent Effect: 22.64%

## OC1CCN(Cc2c(-c3ccco3)[nH]c3ncccc23)CC1
10 µM
  Percent Effect: -9.681%

## Cc1cc(C2CCCN(CC(=O)Nc3nc4c(s3)CCC4)C2)n[nH]1 (stereo not drawn)
10 µM
  Percent Effect: 56.52%

## O=C(Nc1nccs1)c1csc(NC2CCCC2)n1
10 µM
  Percent Effect: 94.63%

## CC(=O)NCCCNCc1ccc(Cl)c2cccnc12
10 µM
  Percent Effect: -6.901%

## Oc1cc(CCC2CCCCN2)cc(-c2ccncc2)c1 (stereo not drawn)
10 µM
  Percent Effect: -0.7663%

## COCC1CN(C(=O)Cc2cccs2)Cc2nnn(C)c21 (stereo not drawn)
10 µM
  Percent Effect: 4.219%

## CC(CC(=O)NCCCS(N)(=O)=O)c1cccc(F)c1 (stereo not drawn)
50 µM
  Percent Effect: 3.903%

## Cc1c(S(=O)(=O)N2CCC(N)CC2)cnn1C
50 µM
  Percent Effect: -0.6017%

## CC(C)n1nc2c(cc1=O)CN(c1ncnc3sccc13)CC2
10 µM
  Percent Effect: 1.477%

## O=C1c2ccc(F)cc2C(=O)N1Cc1nnsc1Cl
50 µM
  Percent Effect: 52.75%

## CC(CCN)CCO (stereo not drawn)
50 µM
  Percent Effect: 29.53%

## CCNC(=O)CNc1noc(C(C)(C)C)n1
50 µM
  Percent Effect: -18.17%

## COCC(=O)Nc1c[nH]nc1C1CCCNC1 (stereo not drawn)
50 µM
  Percent Effect: -10.17%

## Cc1cc(CCC(=O)NCCC(N)=O)ccc1Br
50 µM
  Percent Effect: -2.096%

## CCC(=O)NC1CCN(C(=O)c2ccco2)CC1
50 µM
  Percent Effect: -8.488%

## CC(NC(=O)NCCOc1ccc(Cl)cc1)c1nncn1C (stereo not drawn)
10 µM
  Percent Effect: 2.548%

## CCOC1CCCN(C(=O)c2ccc(C)[nH]c2=O)C1 (stereo not drawn)
50 µM
  Percent Effect: 1.701%

## Cc1csc(CN2CCC3(CC2)COC(COc2ccccn2)C3)n1 (stereo not drawn)
10 µM
  Percent Effect: -8.461%

## N[C@@H]1CC[C@@H]1NC(=O)c1scc2c1OCCO2
50 µM
  Percent Effect: -7.783%

## COCC(=O)N1CCCCCC1C1CCNCC1 (stereo not drawn)
50 µM
  Percent Effect: -2.687%

## Cn1nc2c(cc1=O)CN(c1nc3ccccc3s1)CC2
10 µM
  Percent Effect: -0.5196%

## Cn1cccc1C(=O)N1C[C@@H](OCc2cccnc2)[C@H]2OCCC[C@H]21
10 µM
  Percent Effect: 1.724%

## CN(C)c1ncc2c(n1)CN(C1CC(C)(C)NC(C)(C)C1)C2=O
10 µM
  Percent Effect: -0.4714%

## O=C(NCCCN1CCOCC1)c1ccc(-n2ccc3ccccc32)s1
10 µM
  Percent Effect: 19.43%

## CCNc1nc(-c2cccnc2)c(-c2ccnc(NS(C)(=O)=O)n2)s1
10 µM
  Percent Effect: -26.67%

## COc1ccc(CN)nc1
50 µM
  Percent Effect: 5.444%

## Nc1cc(-c2c[nH]nc2C2CCN(C(=O)C3CCCC3)C2)ccn1 (stereo not drawn)
10 µM
  Percent Effect: 5.055%

## O=C(c1cc(-c2cccs2)cs1)N1CCSCC1
10 µM
  Percent Effect: -31.67%

## CCS(=O)(=O)Cc1nnnn1-c1ccccc1
10 µM
  Percent Effect: -0.7088%

## O=S(=O)(NCCC(O)c1cccs1)c1ccccc1 (stereo not drawn)
10 µM
  Percent Effect: 0.7722%

## CNS(=O)(=O)c1ccc(C(=O)NCC(C)(C)N(C)C)o1
50 µM
  Percent Effect: -2.111%

## O=C(Nc1ccncc1)N1CCN(CC2CC2)CC1
50 µM
  Percent Effect: 11.51%

## CN(C)c1ncccc1CNC(=O)c1ccoc1
50 µM
  Percent Effect: -3.271%

## O=C(O)C(F)(F)F.O=C1COC2(CCN(S(=O)(=O)C3CC3)CC2)CN1c1cccnc1
10 µM
  Percent Effect: 59.25%

## CC(=O)c1ccc(C(=O)NCCCOC(C)c2ccccc2)s1 (stereo not drawn)
10 µM
  Percent Effect: -2.061%

## COCCc1noc(C2CCN(CC(N)=O)CC2)n1
50 µM
  Percent Effect: 1.681%

## O[C@@H]1CCC[C@H]1n1cccn1
50 µM
  Percent Effect: 27.87%

## CC(=O)c1sc(NCCc2ccccn2)nc1C
50 µM
  Percent Effect: -25.25%

## CCn1nc(C)c2nc(C(C)C)nc(NCC(C)O)c21 (stereo not drawn)
10 µM
  Percent Effect: 75.76%

## CCCn1cnnc1CNC
50 µM
  Percent Effect: 0.9072%

## CC(=O)Nc1ncc(S(=O)(=O)N2CCCC(C)C2)s1 (stereo not drawn)
10 µM
  Percent Effect: -8.14%

## CCCn1ncc(-c2ccnc(NC3CCCc4ccccc43)n2)c1C (stereo not drawn)
10 µM
  Percent Effect: 4.434%

## Cc1cc(NC(=O)C(C)C)n(-c2nc(C)c(C)c(=O)[nH]2)n1
10 µM
  Percent Effect: 91.77%

## NC(=O)C(Cc1ccccc1)NS(=O)(=O)Cc1ccccc1F (stereo not drawn)
10 µM
  Percent Effect: -5.639%

## Cc1ocnc1CNC(=O)c1ccon1
50 µM
  Percent Effect: 99.22%

## Cc1nn(C)c2c(=O)n(Cc3ccc(Cl)cc3)nnc12
10 µM
  Percent Effect: 71.45%

## CCN(CC(C)(C)O)C(=O)c1nccc2ccccc12
50 µM
  Percent Effect: -2.694%

## Cc1cc(NC(=O)COC(=O)c2cccc(F)c2)[nH]n1
50 µM
  Percent Effect: 3.257%

## CCS(=O)(=O)N(C)CC(=O)Nc1cc(C)on1
50 µM
  Percent Effect: -10.63%

## Cc1cc(C)n(C2CN(CC(=O)N(C)Cc3ccc(C)o3)C2)n1
10 µM
  Percent Effect: 1.659%

## NC(=O)NCC1CCCN1 (stereo not drawn)
50 µM
  Percent Effect: 26.88%

## Nc1nccc(N2CCC(c3cc(Cc4ccccc4)n[nH]3)CC2)n1
10 µM
  Percent Effect: 46.75%

## COc1ccc(C(=O)CNC(=O)c2nc(Cl)sc2C(C)C)cc1
10 µM
  Percent Effect: 18.25%

## COc1cc2cc(C(=O)NCCC(=O)O)n(C)c2c(OC)c1OC
10 µM
  Percent Effect: 74.68%

## CCN(CCNS(=O)(=O)C1CCOCC1)C(=O)OC(C)(C)C
10 µM
  Percent Effect: 6.938%

## Cc1nc(CC(=O)NCCN2CCNC2=O)c(C)s1
50 µM
  Percent Effect: -2.42%

## COc1ccc(CN(C)C(=O)C2CC2)cc1F
50 µM
  Percent Effect: 5.333%

## Cc1cc(C(=O)Nc2ccnc(C)c2Cl)cc(O)n1
50 µM
  Percent Effect: 12.01%

## CCNC(=O)c1cc2ccccc2n1C
50 µM
  Percent Effect: -19.31%

## CC(NS(=O)(=O)N(C)C)c1ccccc1 (stereo not drawn)
50 µM
  Percent Effect: -35.13%

## CC(C)NC(=O)Nc1nc2c(s1)CN(C(=O)NCc1cccs1)CC2
10 µM
  Percent Effect: 56.34%

## CCc1nc2ccccc2c(=O)n1CC1(O)CCN(C(=O)COC)CC1.Cl
10 µM
  Percent Effect: 54.94%

## CC(C)CC(C)CN1CCN(CCS(C)(=O)=O)CC1 (stereo not drawn)
50 µM
  Percent Effect: -18.72%

## CCN(CC)CCCNCC1CCOC(C)(C)C1 (stereo not drawn)
10 µM
  Percent Effect: 1.68%

## Cc1nn(C)c2nc(-c3ccccn3)nc(NCCCOC(C)C)c12
10 µM
  Percent Effect: -3.21%

## Cc1ccccc1CNC(=O)N(C)Cc1nnc[nH]1
50 µM
  Percent Effect: -3.326%

## CCNc1ncc2c(n1)CN(c1ccc(CC)cc1)C2=O
10 µM
  Percent Effect: 62.15%

## CCN1CC(C(=O)Nc2ccc(Br)cn2)CC1=O (stereo not drawn)
50 µM
  Percent Effect: -17.13%

## CCN1CC2(CC1=O)CN(Cc1cnn(C)c1)CCN(C(=O)C(C)C)C2.O=C(O)C(F)(F)F (stereo not drawn)
10 µM
  Percent Effect: -2.705%

## COc1cccc2c1N(CC(=O)N1CCC1)CCC2
50 µM
  Percent Effect: -0.7135%

## Cc1ccc(N)c(C)n1
50 µM
  Percent Effect: 4.322%

## O=C(O)C(F)(F)F.O=C(O)C(F)(F)F.c1ccc(CCN2CCn3cc(Cn4cccn4)nc3C2)cc1
10 µM
  Percent Effect: -2.685%

## CCc1cccc(C)c1NC(=O)CN1CCNC(=O)C1
50 µM
  Percent Effect: -0.5853%

## Cc1cc(C)n(CC2CCCN2CCCS(C)(=O)=O)n1 (stereo not drawn)
10 µM
  Percent Effect: 55.61%

## CNc1cccc2cccnc12
50 µM
  Percent Effect: -1.4%

## O=C(O)C1CCCN1c1nc(-c2ccc(Cl)cc2)cc(C(F)(F)F)n1 (stereo not drawn)
10 µM
  Percent Effect: 8.669%

## CCn1c(SCC(N)=O)nnc1-c1cccnc1
50 µM
  Percent Effect: -5.033%

## CCc1cc(=O)[nH]c(-c2ccc(NCCc3ccc(O)cc3)nc2)n1
10 µM
  Percent Effect: 56.82%

## O=C(NCCC1=CCCCC1)c1cc(-c2ccc(O)cc2)n[nH]1
10 µM
  Percent Effect: 74.79%

## NC1CCN(C(=O)C2CCCC2)C1 (stereo not drawn)
50 µM
  Percent Effect: 2.86%

## COc1ccc(CN2CCCC2)cc1Oc1ccc2c(c1)CC(CN)O2 (stereo not drawn)
10 µM
  Percent Effect: -15.09%

## CCN(C1CC1)S(=O)(=O)c1ccc(OC)c(C(N)=O)c1
50 µM
  Percent Effect: -4.702%

## Cc1nc(N2C[C@@H](CN3CCCCC3)[C@@H](CO)C2)c2sccc2n1
10 µM
  Percent Effect: -8.225%

## OC[C@H]1CCCN1c1nccc(-c2c[nH]nc2C2CCCCC2)n1
10 µM
  Percent Effect: 54.25%

## O=C(NC1CC1)C1CCCN1c1ccc2nnnn2n1 (stereo not drawn)
50 µM
  Percent Effect: 14.68%

## CNC(C)CCNC(=O)c1cc(C)nn1C (stereo not drawn)
50 µM
  Percent Effect: -4.64%

## COc1ccnc(N2CC[S+]([O-])CC2)n1
50 µM
  Percent Effect: -6.202%

## Cc1cc(C(=O)N(C)Cc2cccs2)nc(N2CCOCC2)n1
10 µM
  Percent Effect: -10.44%

## Cc1[nH]c2ccccc2c1-c1ccnc(N[C@@H](CO)C(C)C)n1
10 µM
  Percent Effect: 48.14%

## CCOc1ccc(Cl)cc1C(N)=O
50 µM
  Percent Effect: -6.805%

## O=C1NCCN1CCNc1cc(C2CC(O)C2)ncn1 (stereo not drawn)
50 µM
  Percent Effect: 17.22%

## COc1cc(CN)cc(Br)c1OC
50 µM
  Percent Effect: 0.1756%

## Cc1cscc1C(=O)NCCc1cncn1C
50 µM
  Percent Effect: -7.221%

## CC(=O)c1c(C)nn(CC(=O)Nc2ccc(F)cc2)c1C
10 µM
  Percent Effect: 19.31%

## CCCC(O)CNS(=O)(=O)c1cc(F)cc(F)c1 (stereo not drawn)
50 µM
  Percent Effect: -5.662%

## O=C(CN1CCCC(c2noc(C3CC3)n2)C1)N1CCCC1 (stereo not drawn)
10 µM
  Percent Effect: 4.609%

## COCCN(CCC#N)S(=O)(=O)c1ncn(C)c1Cl
50 µM
  Percent Effect: 2.241%

## CC(C)(C(=O)N1CCOCC1)c1ccccc1
50 µM
  Percent Effect: -4.463%

## CN(C)S(=O)(=O)CCCN1CCC2(CCCNC2=O)C1 (stereo not drawn)
50 µM
  Percent Effect: 25.69%

## CC(C)n1cnnc1CN1CCN(c2nc[nH]n2)CC1
50 µM
  Percent Effect: 14.64%

## CCn1ncnc1C(C)NC(=O)c1cc(Cl)ccc1F (stereo not drawn)
50 µM
  Percent Effect: 1.166%

## c1cncc(C2=NOC3(CCN(Cc4c[nH]c5ccccc45)CC3)C2)c1
10 µM
  Percent Effect: 26.44%

## CC[C@H](N)C(=O)N(C)CCOc1cccc(Cl)c1
50 µM
  Percent Effect: 33.07%

## Cc1ccc(CC(=O)Nc2cc(C(C)C)n[nH]2)cn1
10 µM
  Percent Effect: 86.76%

## CC(N)CCNS(=O)(=O)c1ccccc1 (stereo not drawn)
50 µM
  Percent Effect: -13.24%

## N#CCC1COc2ccccc2O1 (stereo not drawn)
50 µM
  Percent Effect: -13.18%

## CC1(C)CN(c2nccnc2C#N)CCS1(=O)=O
50 µM
  Percent Effect: -1.06%

## CCC1=NC(SCC(=O)c2ccc(C)cc2)c2cc(CC)sc2N1 (stereo not drawn)
10 µM
  Percent Effect: 65.66%

## COc1cccc(CNCc2ccccn2)c1
50 µM
  Percent Effect: 10.94%

## OCC1COCCN(Cc2ccc(C(F)(F)F)nc2)C1 (stereo not drawn)
50 µM
  Percent Effect: 17.84%

## CC(=O)Nc1ncc(S(=O)(=O)Nc2ccc(C)cc2)s1
10 µM
  Percent Effect: 70.91%

## N#Cc1ccc(-n2nccc2N)cc1
50 µM
  Percent Effect: 92.39%

## CCN1C[C@H]2CCN(C(C)=O)CC[C@H]2S1(=O)=O
10 µM
  Percent Effect: -1.674%

## CCN(Cc1nonc1C)C(=O)Cn1nc(C(F)(F)F)cc1C1CC1
10 µM
  Percent Effect: 53.8%

## O=C(CN1CCn2ccnc2C1)NC1CCS(=O)(=O)C1 (stereo not drawn)
50 µM
  Percent Effect: 6.953%

## Cc1nc2cc(C3CCN(Cc4ccccc4F)C3)nn2c(O)c1C (stereo not drawn)
10 µM
  Percent Effect: 15.76%

## Cn1ncc(C(=O)N2CCN(S(C)(=O)=O)CC2)c1Cl
10 µM
  Percent Effect: 77.51%
